System: Vero E6 infected with SARS-CoV-2
Test: inhibition of SARS-CoV-2 cytopathic effect; higher = more antiviral protection, active = above 15
Details: 48 h

Measured: inhibition of SARS-CoV-2 cytopathic effect

COc1cccc(CCc2ccccc2OCC[C@@H]2C[C@@H](O)CN2C)c1
inactive: 1 nM 2.39% | 8.33 nM 4.9% | 100 nM 14.7% | 833.33 nM -9.02% | 10000 nM -0.59%

CC1(CN)Cc2ccccc2C1
inactive: 1 nM 4.53% | 8.33 nM -3.63% | 100 nM -3.31% | 833.33 nM 1.99% | 10000 nM -3.29%

CCN[C@H]1CN(CCCOC)S(=O)(=O)c2sc(S(N)(=O)=O)cc21 [brinzolamide]
inactive: 1 nM 0.37% | 8.33 nM -1.59% | 100 nM -2.91% | 833.33 nM -1.67% | 10000 nM -2.11%

C[S+](CC[C@H](N)C(=O)O)C[C@H]1O[C@@H](n2cnc3c(N)ncnc32)[C@H](O)[C@@H]1O (stereo not given in full) [ademetionine]
inactive: 1 nM -2.98% | 8.33 nM -1.8% | 100 nM -2.58% | 833.33 nM -0.06% | 10000 nM 0.19%

Nc1ccn([C@H]2C[C@H](O)[C@@H](CO)O2)c(=O)n1 [torcitabine]
inactive: 1 nM -1.42% | 8.33 nM -0.61% | 100 nM 0.39% | 833.33 nM -0.39% | 10000 nM 1.92%

CC(=O)N(O)[C@@H]1c2cc(C#N)ccc2OC(C)(C)[C@H]1O
inactive: 1 nM -2.54% | 8.33 nM 0.31% | 100 nM 1.05% | 833.33 nM 0.36% | 10000 nM 3.02%

COc1ccc(CCN(C)CCc2ccc(OC)c(OC)c2)cc1OC
inactive: 1 nM 0.34% | 8.33 nM 3.91% | 100 nM 0.58% | 833.33 nM 4.35% | 10000 nM 3.64%

Reference: the supplement of paper PMC13380429
